PNC assembly inh – blocks assembly of the perinucleolar compartment | 140,000 compounds, 3.1% hits | AID 2417 | PC3M PTB-GFP, PNC prevalence imaging, 16 h; active compounds read low | activity change (PNC), negative = inhibition, % at 10 µM;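 active = readout at or below -70, meaning at least 70% loss of cells showing the perinucleolar compartment, a nuclear body marking cancer cells; inconclusive = readout between -30 and a set limit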
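PC3M cells stably expressing PTB-GFP, 750–1000 cells/well, treated 16 h at 37 °C with compound (23 nl of library stock), in duplicate. After paraformaldehyde fixation and Hoechst stain, imaged at 20x; PNC prevalence scored by image analysis.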
ALDH1A1 inh – blocks purified human ALDH1A1 activity | P00352 | Purified ALDH1A1, NADH fluorescence, propionaldehyde substrate | Potency, µM (doses to about 75.3 µM), most hits filed as inhibitors | 220,000 compounds, 7.3% hits
HPGD inh – blocks human HPGD enzyme activity. P15428. purified HPGD, NADH fluorescence kinetic, PGE2 substrate. Potency, µM, actives largely listed as inhibitors. 150,000 compounds, 4.3% hits. AID 894
Target sequence (P15428 whole entry, looked up): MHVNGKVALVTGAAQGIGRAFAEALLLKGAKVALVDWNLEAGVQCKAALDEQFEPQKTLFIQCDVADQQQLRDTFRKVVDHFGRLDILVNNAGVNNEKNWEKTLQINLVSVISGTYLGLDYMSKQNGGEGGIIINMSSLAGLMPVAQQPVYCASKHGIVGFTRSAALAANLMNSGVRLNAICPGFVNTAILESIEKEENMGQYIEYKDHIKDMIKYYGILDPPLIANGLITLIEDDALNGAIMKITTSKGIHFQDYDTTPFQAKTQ
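NADH formation kinetics: reaction with 30 uM PGE2 and 1 mM NAD+ (final), 20 nM enzyme, Tris-HCl pH 8 with Tween 20, after 15 min compound preincubation at room temperature. Fluorescence change, last versus first of five reads.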
Large screens that a line does not name were inactive. In the library only some 11% were active in any assay of this set; here they are far more common. Unless noted, calls come from the whole dose curve; as a rule, active = well fitted inhibition curve with a large enough effect (not every such curve was filed as active); inconclusive = small, poorly fitted or top-dose-only effect, or another doubt; inactive = no such curve, though single readings can be large or run the other way.

COC(=O)c1ccccc1NC(=S)NC(=O)c1ccc2ccccc2c1	ALDH1A1 inh inconclusive
O=C(NCCCn1ccnc1)c1nn2c(C(F)(F)F)cc(-c3ccc(Br)cc3)nc2c1Cl	none
COc1ccc(N(CC(=O)N/N=C/c2ccc(-c3ccc([N+](=O)[O-])cc3)o2)S(=O)(=O)c2ccc(C)cc2)cc1	PNC assembly inh inconclusive
CCCC(=O)c1cc(O)c(O)cc1O	ALDH1A1 inh inconclusive, HPGD inh 6.31µM (no result: PNC assembly inh)
Cc1ccc(C)c(N2CCN(c3ncnc4c3cnn4-c3ccccc3)CC2)c1	ALDH1A1 inh inconclusive, HPGD inh inconclusive
CN(C(=O)c1ccc(-c2nn(C)c(=O)c3ccccc23)cc1)c1ccccc1	HPGD inh 7.9µM
C/C(=N\NC(=O)OC(C)(C)C)c1cccc([N+](=O)[O-])c1	PNC assembly inh inconclusive
Cc1ccc(/C=N/N(Cc2ccccc2)c2ccccc2)o1	ALDH1A1 inh 20µM (no result: PNC assembly inh, HPGD inh)
Cn1cnnc1SC(C(=O)c1ccccc1)c1ccccc1 (stereo unspecified)	ALDH1A1 inh inconclusive
O=c1cc(O)n(-c2ccccc2)c(=S)[nH]1	PNC assembly inh -100.0, ALDH1A1 inh inconclusive
CSc1nc(C)c(Cc2c(F)cccc2Cl)c(=O)[nH]1	none (no result: PNC assembly inh, HPGD inh)
COc1cccc(CNCc2ccc(SC)cc2)c1OC	none
CN(C)c1nc(N)nc(CSc2nnnn2C)n1	PNC assembly inh inconclusive
COCc1ccc(C(=O)N2CCCC(C(=O)c3cc(F)ccc3F)C2)s1 (stereo unspecified)	none (no result: PNC assembly inh, HPGD inh)
Cc1cc(SCC(=O)c2cc3ccccc3o2)nc2ccccc12	PNC assembly inh inconclusive, ALDH1A1 inh 28µM, HPGD inh 35µM
Cc1cc(Br)ccc1SCC(=O)OCC(=O)Nc1ccccc1C#N	none
COc1ccc(C(=O)NC(=S)N(Cc2ccccc2)Cc2ccccc2)cc1	PNC assembly inh inconclusive, ALDH1A1 inh inconclusive
COc1ccc(NS(=O)(=O)c2cc(NC(=O)c3ccco3)ccc2N2CCCC2)cc1	ALDH1A1 inh inconclusive
CCOC(=O)N1CCN(C(=O)CSCC(=O)Nc2nc(-c3ccccc3)cs2)CC1	none
CC(=O)OC[C@@]1(O)C[C@]23CCC4c5ccoc5CC[C@@]4(C)C2CCC1C3 (stereo partly specified)	none (no result: PNC assembly inh)
Cc1ccc(C)c(NC(=O)c2cc(-c3ccccc3)nn2-c2ccccc2)c1	PNC assembly inh inconclusive, ALDH1A1 inh inconclusive
CCNC(=O)/C(C#N)=C/c1c(N2CCOCC2)nc2ccccn2c1=O	ALDH1A1 inh inconclusive, HPGD inh inconclusive
COc1ccc2c(c1[N+](=O)[O-])CCC/C2=N/OC(=O)c1cccc2ccccc12	none
CC1Cc2ccccc2N1C(=O)CSc1nnc(-c2ccc(S(=O)(=O)N3CCOCC3)cc2)n1C (stereo unspecified)	none
CN(CCO)c1cc(Sc2nc3ccccc3s2)c2nonc2c1[N+](=O)[O-]	ALDH1A1 inh 25µM, HPGD inh inconclusive
O=C(O)/C=C/c1cnc2ccccc2c1	none (no result: PNC assembly inh, HPGD inh)
COC(=O)N1CCC2(CCN(C(=O)Nc3cccc(F)c3)CC2)CC1	none (no result: PNC assembly inh)
COc1ccc(C(=O)N2CCN(Cc3cc(OC)c(O)c(OC)c3)CC2)cc1OC	PNC assembly inh -87, ALDH1A1 inh 22µM (no result: HPGD inh)
COc1ccc(-n2c(Cc3cccn3C)nnc2SCC(=O)Nc2ccccc2F)cc1	PNC assembly inh -108, ALDH1A1 inh 16µM
COc1ccc(/C=C/C(O)=C(\C#N)c2nnc(N3CCOCC3)n2-c2ccccc2)cc1OC	ALDH1A1 inh 13µM (no result: PNC assembly inh, HPGD inh)
Cc1ccc(-n2ncc3c(=O)n(CC#N)cnc32)cc1C	ALDH1A1 inh 16µM
CCOC(=O)C1=C(C)NC(=O)NC1c1cc(Br)c(O)c(OC)c1 (stereo unspecified)	PNC assembly inh inconclusive
CC(C)CCNC(=O)c1nnc(Cc2ccc(Cl)cc2)o1	PNC assembly inh -110
C=C(C)C(=O)OCCCCCCCCCC	none (no result: PNC assembly inh)
Cc1nnc(N2C(=O)c3cccc4cccc(c34)C2=O)s1	PNC assembly inh -111, ALDH1A1 inh inconclusive, HPGD inh inconclusive
CC1(C)CC(=O)C(C=NCCN2CCNC2=O)=C(O)C1	ALDH1A1 inh 20µM
N=C(N)CCNC(=O)[C@@H]1CCC(N)=N1	none (no result: PNC assembly inh)
NC(N)=NCCCCN=C(N)N	none (no result: PNC assembly inh)
O=C(O)/C=C\C(=O)Nc1ccc(Oc2ccccc2)cc1	ALDH1A1 inh 11µM
O=C(NC(NNc1ccc([N+](=O)[O-])cc1)(C(F)(F)F)C(F)(F)F)c1ccc(Cl)cc1	PNC assembly inh -82, ALDH1A1 inh inconclusive, HPGD inh 16µM
O=C1CN(C(=O)CCCc2c[nH]c3ccccc23)c2ccccc2N1	HPGD inh inconclusive
NC[C@H](O)c1ccc(O)c(O)c1	HPGD inh inconclusive (no result: PNC assembly inh)
COc1cc(/C=C2/C(=O)c3cccc([N+](=O)[O-])c3C2=O)c(Br)cc1O	ALDH1A1 inh 8.9µM, HPGD inh 1.4µM
COc1ccc(N2CSC3=C(C#N)C(c4cc(OC)c(OC)cc4OC)CC(=O)N3C2)c(OC)c1 (stereo unspecified)	ALDH1A1 inh 8.9µM, HPGD inh 10µM
S=C(c1ccc(-c2ccccc2Cl)o1)N1CCCCC1	ALDH1A1 inh inconclusive, HPGD inh 28µM
CCOC(=O)N1CCN(C(=S)NC(=O)c2cncc(Br)c2)CC1	ALDH1A1 inh inconclusive, HPGD inh inconclusive
C[n+]1cc[nH]c1SCC(=O)c1ccc(Cl)cc1	ALDH1A1 inh 19µM (no result: PNC assembly inh, HPGD inh)
Cc1cc(=O)oc(C)c1C(=O)OCC(=O)c1ccc(Br)cc1	PNC assembly inh -90, ALDH1A1 inh inconclusive
Oc1ccccc1NCC(O)Cn1ccc2ccccc21 (stereo unspecified)	ALDH1A1 inh 14.1µM (no result: HPGD inh)
CCCCC(SCC(=O)Nc1ccccc1)C(=O)O (stereo unspecified)	none
CN1/C(=C/C(=O)C2CC2)C(C)(C)c2ccccc21	none (no result: PNC assembly inh, HPGD inh)
COc1ccccc1NC(=O)C1=C(C)Nc2nc(-c3cccs3)nn2C1c1cccnc1 (stereo unspecified)	none
Cc1nn(Cc2ccccc2Cl)c(C)c1C(=O)NCc1ccco1	none
Cc1nnc(SCc2ccc(F)cc2)n1NC/C=C/c1ccccc1	none
CC(=O)N1CCc2cc(S(=O)(=O)Nc3cccc(C(F)(F)F)c3)ccc21	none
Cc1cccc(OCCCCCn2ccnc2)c1	PNC assembly inh inconclusive
COC(=O)[C@@]1(Cc2ccccc2)[C@H]2c3cc(C(=O)N4CCCC4)n(Cc4cc(F)cc5c4OCOC5)c3C[C@H]2CN1C(=O)c1ccccc1	none (no result: PNC assembly inh)
Cc1ccc(S(=O)(=O)C(C#N)c2nc3ccccc3nc2N2CC(C)OC(C)C2)cc1C (stereo unspecified)	PNC assembly inh -139.2
CN(C)S(=O)(=O)Oc1cccc(C(=O)Nc2ccc([N+](=O)[O-])cc2)c1	ALDH1A1 inh 4.5µM (no result: PNC assembly inh, HPGD inh)
Cc1ccccc1NC(=O)CCC(=O)OCC(=O)c1ccc(-c2ccccc2)cc1	ALDH1A1 inh inconclusive
Cc1nn(-c2ccccc2)c(C)c1/C=N/NC(=O)c1cc(-c2ccccc2)n[nH]1	PNC assembly inh -87.4
CC(=O)NNC(=O)CCn1nnc(-c2ccc(Cl)cc2)n1	none (no result: PNC assembly inh, HPGD inh)
Cc1cccc(NC(=O)c2cccc(Cn3cc(Br)c([N+](=O)[O-])n3)c2)c1C	none
S=C(c1ccc(N2CCOCC2)cc1)N1CCCCC1	none
COc1ccc(/C=C/C(=O)/C=C/c2ccc(OC)cc2OC)c(OC)c1	ALDH1A1 inh inconclusive (no result: PNC assembly inh)
O=[N+]([O-])c1ccc(-n2nnnc2CN2CCOCC2)cc1	none (no result: PNC assembly inh, HPGD inh)
Cn1c(C(=O)N2CCCC(C(=O)NCc3ccc4c(c3)OCO4)C2)cc2sccc21 (stereo unspecified)	ALDH1A1 inh 3.55µM
CSC1=C(C#N)C(c2ccccc2Cl)C2=C(N1)c1ccccc1C2=O (stereo unspecified)	ALDH1A1 inh inconclusive, HPGD inh inconclusive
O=[N+]([O-])c1cccc(Cl)c1N1CCOCC1	none
CCCc1cc(=O)[nH]c(SC(CC)C(=O)Nc2ccccc2C#N)n1 (stereo unspecified)	PNC assembly inh inconclusive
O=C(COC(=O)c1cccnc1Cl)c1ccc(OC(F)F)cc1	none (no result: PNC assembly inh, HPGD inh)
Cc1cc(C)n2nc(SCC(=O)Nc3c(C)n(C)n(-c4ccccc4)c3=O)nc2n1	none
CCOCCCNC(=O)C(c1ccc(OC)cc1)N(Cc1ccc2c(c1)OCO2)C(=O)c1ccccn1 (stereo unspecified)	none (no result: PNC assembly inh, HPGD inh)
O=C(NCc1ccco1)c1ccc(N2CCCC2=O)cc1	HPGD inh 25.1µM

Bioassay records deposited in PubChem BioAssay by National Center for Advancing Translational Sciences (NCATS).
